# Test results taken from PubChem BioAssay.
# Inconclusive results are not listed. Calls of active or inactive are those of the source. Unless noted, no rule for the calls is given here.
# Assays:
# [1] = hESC survival regulators, cell-based (AID 493140); details: human embryonic stem cell survival screen; stronger effect = higher value;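 also: cells exposed to compounds for four days before counting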
# [2] = growth inhibition of DIPG glioma cells, dose response, cell-based, SU-DIPG-IV, MIPE4.0, CellTiter-Glo, qHTS (AID 1347063; cut-off not given, nearly all actives have AC50 up to about 30 µM;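 also: compound exposure lasted 48 hours before the viability readout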); details: SU-DIPG-IV viability, CellTiter-Glo ATP luminescence
# [3] = viability loss in pontine glioma line – cell-based, SU-DIPG-XXV, MIPE5.0, CellTiter-Glo, qHTS, dose response (AID 1347065; cut-off not given, nearly all actives have AC50 up to about 26 µM;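 also: cells exposed to compound for 48 hours before ATP readout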); details: CellTiter-Glo ATP luminescence
# [4] = SU-DIPG-VI glioma cell viability, MIPE4.0 library, CellTiter-Glo luminescence, qHTS (AID 1347066; cut-off not given, nearly all actives have AC50 up to about 30 µM;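 also: cells exposed to compound for 48 hours before readout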); details: CellTiter-Glo ATP luminescence
# [5] = JHH-DIPG-1 glioma cell viability, MIPE5.0 library, CellTiter-Glo luminescence, qHTS (AID 1347067; cut-off not given, nearly all actives have AC50 up to about 26 µM;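 also: cells exposed to compound for 48 hours before readout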); details: JHH-DIPG-1 glioma viability, CellTiter-Glo ATP luminescence
# [6] = growth inhibition of DIPG glioma cells, dose response, cell-based, SU-DIPG-XVII, MIPE5.0, CellTiter-Glo, qHTS (AID 1347060; cut-off not given, nearly all actives have AC50 up to about 26 µM); details: SU-DIPG-XVII viability, CellTiter-Glo ATP luminescence
# [7] = SU-DIPG-XXV glioma cell viability, MIPE5.0 library, qHTS (AID 1347068; cut-off not given, nearly all actives have IC50 up to about 30 µM)
# [8] = circadian clock period modulators, cell-based, LOPAC library, luminescence reporter (AID 2774); details: circadian reporter cells, at 7 µM, actives lie on both sides;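 also: values are relative to mean of DMSO wells on each plate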
# [9] = tested on: Hepatitis C virus NS3 helicase; test: HCV NS3 helicase inhibitors, primary screen, biochemical, fluorescence polarization, LOPAC1280 library (AID 687035; in the data active = inhibition above about 37%); details: Purified HCV NS3 helicase, Cy5-dT15 ssDNA binding fluorescence polarization; stronger effect = higher value; concentration not given here
# [10] = Cy5 fluorescence quenching or enhancement artefacts, artefact control for HCV NS3 helicase inhibitor project, biochemical, LOPAC1280 (AID 687037); details: Cy5-DNA-NS3h complex fluorescence interference counterscreen
# [11] = growth inhibition of DIPG glioma cells, dose response, cell-based, SU-DIPG-XIII, MIPE5.0, CellTiter-Glo, qHTS (AID 1347064; cut-off not given, nearly all actives have AC50 up to about 23 µM); details: SU-DIPG-XIII viability, CellTiter-Glo ATP luminescence
# [12] = phospholipid biosynthesis inhibitors in animal cells, primary screen, cell-based, LOPAC library, screen 4 (AID 1347384); details: phospholipid biosynthesis inhibition screen, at 10 µM
# [13] = LFS_MB_P medulloblastoma growth inhibition, cell-based, chromothripsis tumors, cisplatin or BGB combos (AID 1671449; in the data active = inhibition above about 80%;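 also: cells exposed for 96 hours; 0% = vehicle DMSO and 100% = killing by high DMSO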); details: LFS_MB_P medulloblastoma cells
# [14] = HDN33 neuroblastoma growth inhibition, cell-based, chromothripsis tumors, cisplatin or BGB combos (AID 1671450; in the data active = inhibition above about 80%;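 also: cells exposed to compound for four days; 0% = vehicle DMSO and 100% = cell killing by high DMSO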); details: HDN33 neuroblastoma cells, stronger effect = higher value
# [15] = LFS_MB_1R medulloblastoma cell growth inhibition, synergistic combos for chromothripsis tumors, cisplatin or BGB combos (AID 1671452; in the data active = inhibition above about 80%;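 also: cells exposed for 96 hours before readout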); details: LFS_MB_1R medulloblastoma cells, stronger effect = higher value
# [16] = HTB85 osteosarcoma cell growth inhibition, synergistic combos for chromothripsis tumors, BGB or cisplatin IC20 combos (AID 1671453; in the data active = inhibition above about 80%;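 also: cells exposed for 96 hours before readout; 0% = vehicle DMSO and 100% = high DMSO killing control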); details: HTB85 osteosarcoma cells, drug combinations, stronger effect = higher value
# [17] = MDA-MB-436 breast carcinoma cell growth inhibition, synergistic combos for chromothripsis tumors, BGB or cisplatin combos (AID 1671458); details: MDA-MB-436 breast carcinoma growth inhibition, drug combinations, stronger effect = higher value;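 also: cells exposed for 96 hours; 0% = vehicle DMSO and 100% = killing by high DMSO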
# [18] = growth inhibition of BT084 medulloblastoma cells, cell-based, ICGC_MB145, cisplatin and BGB IC40 combos (AID 1671461; in the data active = inhibition above about 80%;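 also: cells exposed to drugs for 96 hours; 0% = vehicle DMSO and 100% = high DMSO full killing control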); details: drug combinations, stronger effect = higher value
# [19] = growth inhibition of RCMB18 medulloblastoma cells, cell-based, cisplatin and BGB IC40 combos (AID 1671462; in the data active = inhibition above about 80%;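 also: cells exposed to compound for four days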); details: stronger effect = higher value
# [20] = growth inhibition of CRL1545 osteosarcoma cells, cell-based, cisplatin and BGB IC20 combos (AID 1671464; in the data active = inhibition above about 80%;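 also: cells exposed to compound for 96 hours before readout; 0% = vehicle DMSO and 100% = high DMSO killing control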); details: stronger effect = higher value
# [21] = measured here: combination with BGB IC40, at 0.05 µM
# [22] = measured here: with BGB IC20 combination, at 0.5 µM
# [23] = measured here: with cisplatin IC20 combination, at 0.5 µM
# [24] = measured here: combination with cisplatin, at 0.5 µM
smiles,measurement,setting,value
O=c1cc(-c2ccccc2)oc2cc(O)cc(O)c12,survival,[1],11.8 (inactive)
same,outcome,[2],inactive
same,AC50,[3],20.9 µM (active)
same,outcome,[4],inactive
same,outcome,[5],inactive
O=C1C[C@@H](c2ccc(O)cc2)Oc2cc(O)cc(O)c21,outcome,[6],inactive
same,outcome,[2],inactive
same,outcome,[3],inactive
same,outcome,[4],inactive
same,outcome,[5],inactive
same,outcome,[7],inactive
CC[C@H]1OC(=O)[C@H](C)[C@@H](O[C@H]2C[C@@](C)(OC)[C@@H](O)[C@H](C)O2)[C@H](C)[C@@H](O[C@@H]2O[C@H](C)C[C@H](N(C)C)[C@H]2O)[C@](C)(O)C[C@@H](C)C(=O)[C@H](C)[C@@H](O)[C@]1(C)O,outcome,[6],inactive
same,outcome,[3],inactive
same,outcome,[5],inactive
same,outcome,[7],inactive
Cc1cc(O)c2c(c1)C(=O)c1cc(O)cc(O)c1C2=O,period change,[8],0.05 h (inactive)
same,inhibition,[9],0% (inactive)
same,fluorescence ratio (interference),[10],1 (inactive)
same,outcome,[11],inactive
same,outcome,[4],inactive
same,outcome,[12],inactive
COc1c2ccoc2cc2oc(=O)ccc12,inhibition,"[13]; at 0.5 µM, stronger effect = higher value",-22.9% (inactive)
same,inhibition,"[13]; measured here: combination with BGB IC20, at 0.005 µM",-15%
same,inhibition,"[13]; measured here: combination with BGB IC40, at 0.005 µM",-30%
same,inhibition,[13]; [21],3.17%
same,inhibition,"[13]; measured here: combination with cisplatin, at 0.5 µM, stronger effect = higher value",-36.3%
same,inhibition,"[13]; measured here: combination with cisplatin, at 5 µM, stronger effect = higher value",-26.9%
same,inhibition,"[14]; BGB combo, at 5 µM",-4.43%
same,inhibition,[14]; at 0.5 µM,-1.51% (inactive)
same,inhibition,"[14]; cisplatin combo, at 5 µM",-17.2%
same,inhibition,[14]; [22],5%
same,inhibition,[14]; [23],1.07%
same,inhibition,"[14]; single agent, at 5 µM",-13.4%
same,inhibition,[15]; at 0.5 µM,-1.71% (inactive)
same,inhibition,[15]; [21],-39.8%
same,inhibition,[15]; [24],-31.5%
same,inhibition,"[15]; measured here: combination with cisplatin, at 5 µM",0.408%
same,inhibition,[16]; at 0.5 µM,-23.4% (inactive)
same,inhibition,"[16]; measured here: with BGB IC20, at 0.5 µM",-60.7%
same,inhibition,"[16]; measured here: with BGB IC20, at 5 µM",-19.3%
same,inhibition,"[16]; measured here: with cisplatin IC20, at 0.5 µM",-7.94%
same,inhibition,"[16]; measured here: with cisplatin IC20, at 5 µM",10.7%
same,inhibition,"[16]; single agent, at 5 µM",-6.82%
same,inhibition,[17]; at 0.5 µM,-22.2% (inactive)
same,inhibition,"[17]; measured here: BGB combination, at 0.5 µM",-22.9%
same,inhibition,"[17]; measured here: BGB combination, at 5 µM",-18.9%
same,inhibition,"[17]; measured here: cisplatin combination, at 0.5 µM",-40%
same,inhibition,"[17]; measured here: cisplatin combination, at 5 µM",-24.1%
same,inhibition,[18]; at 0.5 µM,-16.4% (inactive)
same,inhibition,"[18]; cisplatin combination, at 0.5 µM",-9.55%
same,inhibition,"[18]; cisplatin combination, at 5 µM",-48%
same,inhibition,"[18]; measured here: BGB IC40 combination 0.05 uM, at 0.05 µM",-9.91%
same,inhibition,"[18]; single agent, at 5 µM",-11.1%
same,inhibition,[19]; at 0.5 µM,-11% (inactive)
same,inhibition,"[19]; cisplatin combo, at 5 µM",17.9%
same,inhibition,"[19]; measured here: BGB IC40 combination, at 0.05 µM",-6.4%
same,inhibition,[19]; [24],-1.6%
same,inhibition,"[19]; single agent, at 5 µM",-15.2%
same,inhibition,[20]; at 0.5 µM,-17.9% (inactive)
same,inhibition,[20]; [22],-18.6%
same,inhibition,[20]; [23],-17.5%
same,inhibition,"[20]; single agent, at 0.05 µM",-2.38%
same,inhibition,"[20]; single agent, at 5 µM",22.5%
CCCCN1CCCCC1C(=O)Nc1c(C)cccc1C (centres undefined),survival,[1],10.1 (inactive)
COc1cc2ccc(=O)oc2cc1O,survival,[1],12.4 (inactive)
O=c1ccc2cc(O)c(O)cc2o1,survival,[1],5.75 (inactive)
CN(C)CCC(c1ccc(Br)cc1)c1ccccn1 (centres undefined),period change,[8],0.005 h (inactive)
same,survival,[1],1.08 (inactive)
same,inhibition,[9],0% (inactive)
same,fluorescence ratio (interference),[10],0.9 (inactive)
same,outcome,[12],inactive
CC(C)Cn1c(=O)n(C)c(=O)c2[nH]cnc21,period change,[8],0.065 h (inactive)
same,inhibition,[9],-1% (inactive)
same,fluorescence ratio (interference),[10],0.9 (inactive)
same,outcome,[12],inactive
Cc1[nH]ccc2c1[nH]c1cc(=O)ccc12,survival,[1],3 (inactive)
COc1ccc([C@@H]2CC(=O)c3c(O)cc(O)cc3O2)cc1O,survival,[1],17.8 (inactive)
CC(C(=O)O)c1cccc(Oc2ccccc2)c1 (centres undefined),survival,[1],1.75 (inactive)
COc1cc2cc3c4cc(OC)c(OC)cc4cc[n+]3c(C)c2cc1OC,survival,[1],0.333 (inactive)
